Hit rate of the full screen: of about 5,500 compounds, about 2,000 (36%) were called active. Another 18% or so got no clear call; they are omitted. No stated cut-off is given here; in the data, active means normalized growth mostly below about 0.91 (no sharp cut-off); inconclusive means no clear call, values can overlap the other calls; inactive means mostly above about 0.92. Some of the results follow.
Experiment: chemical genetic growth profiling, strain panel (AID 1159580);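 further: tested at 20 µM; growth read once vehicle control cultures reached saturation at 30 °C; 1 = growth at the plate median or of vehicle wells; lower values mean less growth of the strain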
Conditions: growth OD

Measured: normalized growth

CC(C)[C@@H]1CC[C@@H](C)C[C@H]1O
inactive: S. cerevisiae deletion strains, locus YJR066W, strain TOR1, active compounds read low 0.942 | S. cerevisiae deletion strains, locus YJR075W, strain HOC1, active compounds read low 1.01 | S. cerevisiae deletion strains, locus YKL009W, strain mrt4, active compounds read low 1 | S. cerevisiae deletion strains, locus YKL068W, active compounds read low 1.01 | S. cerevisiae deletion strains, locus YKL085W, strain MDH1 (second series), active compounds read low 1.01 | S. cerevisiae deletion strains, locus YKL085W, strain MDH1, active compounds read low 1.01 | S. cerevisiae deletion strains, locus YKL160W, strain elf1, active compounds read low 0.986 | S. cerevisiae deletion strains, locus YKL190W, strain CNB1, active compounds read low 1.01 | S. cerevisiae deletion strains, locus YKR001C, strain vps1, active compounds read low 1 | S. cerevisiae deletion strains, locus YKR026C, strain gcn3, active compounds read low 0.987 | S. cerevisiae deletion strains, locus YKR091W, strain srl3, active compounds read low 0.974 | S. cerevisiae deletion strains, locus YLL001W, strain dnm1, active compounds read low 0.997 | S. cerevisiae deletion strains, locus YLL026W, active compounds read low 1 | S. cerevisiae deletion strains, locus YLL041C, strain sdh2, active compounds read low 0.978 | S. cerevisiae deletion strains, locus YLR027C, strain aat2, active compounds read low 0.997 | S. cerevisiae deletion strains, locus YLR039C, strain RIC1, active compounds read low 1 | S. cerevisiae deletion strains, locus YLR058C, strain SHM2, active compounds read low 1 | S. cerevisiae deletion strains, locus YLR102C, strain apc9, active compounds read low 1.02 | S. cerevisiae deletion strains, locus YLR113W, strain HOG1, active compounds read low 0.973 | S. cerevisiae deletion strains, locus YLR221C, strain rsa3, active compounds read low 0.999 | S. cerevisiae deletion strains, locus YLR258W, strain gsy2, active compounds read low 0.99 | S. cerevisiae deletion strains, locus YLR262C, strain YPT6 (second series), active compounds read low 0.935 | S. cerevisiae deletion strains, locus YLR262C, strain YPT6, active compounds read low 1.01 | S. cerevisiae deletion strains, locus YLR268W, strain sec22, active compounds read low 1.01 | S. cerevisiae deletion strains, locus YLR320W, strain mms22, active compounds read low 0.991 | S. cerevisiae deletion strains, locus YLR330W, strain CHS5, active compounds read low 1.01 | S. cerevisiae deletion strains, locus YLR342W, strain FKS1 (second series), active compounds read low 1.02 | S. cerevisiae deletion strains, locus YLR342W, strain FKS1, active compounds read low 0.986 | S. cerevisiae deletion strains, locus YLR357W, strain rsc2, active compounds read low 0.953 | S. cerevisiae deletion strains, locus YLR370C, strain arc18, active compounds read low 0.985 | S. cerevisiae deletion strains, locus YLR371W, strain rom2, active compounds read low 1.01 | S. cerevisiae deletion strains, locus YLR384C, strain iki3, active compounds read low 0.999 | S. cerevisiae deletion strains, locus YLR418C, strain cdc73, active compounds read low 1.05 | S. cerevisiae deletion strains, locus YML016C, strain PPZ1, active compounds read low 1.01 | S. cerevisiae deletion strains, locus YML032C, strain rad52, active compounds read low 1 | S. cerevisiae deletion strains, locus YML120C, strain ndi1, active compounds read low 0.989 | S. cerevisiae deletion strains, locus YML124C, strain tub3, active compounds read low 1.02 | S. cerevisiae deletion strains, locus YMR058W, strain fet3, active compounds read low 0.97 | S. cerevisiae deletion strains, locus YMR078C, strain ctf18, active compounds read low 1.02 | S. cerevisiae deletion strains, locus YMR125W, strain sto1, active compounds read low 0.969 | S. cerevisiae deletion strains, locus YMR129W, active compounds read low 0.984 | S. cerevisiae deletion strains, locus YMR205C, strain PFK2, active compounds read low 1.01 | S. cerevisiae deletion strains, locus YMR223W, strain ubp8, active compounds read low 1.03 | S. cerevisiae deletion strains, locus YMR231W, strain pep5, active compounds read low 1 | S. cerevisiae deletion strains, locus YMR307W, strain GAS1, active compounds read low 0.985 | S. cerevisiae deletion strains, locus YNL067W, strain RPL9B, active compounds read low 0.976 | S. cerevisiae deletion strains, locus YNL071W, strain lat1, active compounds read low 0.979 | S. cerevisiae deletion strains, locus YNL128W, strain TEP1, active compounds read low 1.02 | S. cerevisiae deletion strains, locus YNL153C, strain GIM3, active compounds read low 0.95 | S. cerevisiae deletion strains, locus YNL183C, strain NPR1, active compounds read low 0.943 | S. cerevisiae deletion strains, locus YNL209W, strain ssb2, active compounds read low 0.985 | S. cerevisiae deletion strains, locus YNL233W, strain BNI4, active compounds read low 0.988 | S. cerevisiae deletion strains, locus YNL248C, strain rpa49, active compounds read low 0.987 | S. cerevisiae deletion strains, locus YNL250W, strain rad50, active compounds read low 1.02 | S. cerevisiae deletion strains, locus YNL271C, strain bni1, active compounds read low 1.02 | S. cerevisiae deletion strains, locus YNL298W, strain CLA4, active compounds read low 1.02 | S. cerevisiae deletion strains, locus YNL307C, strain MCK1, active compounds read low 1.02 | S. cerevisiae deletion strains, locus YNL322C, strain KRE1 (second series), active compounds read low 0.993 | S. cerevisiae deletion strains, locus YNR049C, strain mso1, active compounds read low 0.99 | S. cerevisiae deletion strains, locus YNR052C, strain pop2, active compounds read low 1.02 | S. cerevisiae deletion strains, locus YOL006C, strain TOP1, active compounds read low 0.977 | S. cerevisiae deletion strains, locus YOL012C, strain htz1 1.02 | S. cerevisiae deletion strains, locus YOL147C, strain pex11, active compounds read low 1.02 | S. cerevisiae deletion strains, locus YOR001W, strain rrp6, active compounds read low 0.993 | S. cerevisiae deletion strains, locus YOR061W, strain CKA2, active compounds read low 1.01 | S. cerevisiae deletion strains, locus YOR069W, strain VPS5, active compounds read low 1.02 | S. cerevisiae deletion strains, locus YOR070C, strain gyp1, active compounds read low 1 | S. cerevisiae deletion strains, locus YOR080W, strain dia2, active compounds read low 0.99 | S. cerevisiae deletion strains, locus YOR083W, strain WHI5, active compounds read low 0.996 | S. cerevisiae deletion strains, locus YOR106W, strain vam3, active compounds read low 0.979 | S. cerevisiae deletion strains, locus YOR136W, strain idh2, active compounds read low 1.01 | S. cerevisiae deletion strains, locus YOR144C, strain elg1, active compounds read low 1.02 | S. cerevisiae deletion strains, locus YOR184W, strain ser1, active compounds read low 1 | S. cerevisiae deletion strains, locus YOR231W, strain MKK1, active compounds read low 0.997 | S. cerevisiae deletion strains, locus YOR265W, strain rbl2, active compounds read low 0.988 | S. cerevisiae deletion strains, locus YOR270C, strain vph1, active compounds read low 0.931 | S. cerevisiae deletion strains, locus YOR290C, strain snf2, active compounds read low 0.967 | S. cerevisiae deletion strains, locus YOR316C, strain cot1, active compounds read low 1.03 | S. cerevisiae deletion strains, locus YPL051W, strain arl3, active compounds read low 1.02 | S. cerevisiae deletion strains, locus YPL078C, strain atp4, active compounds read low 0.976 | S. cerevisiae deletion strains, locus YPL106C, strain sse1, active compounds read low 1 | S. cerevisiae deletion strains, locus YPL240C, strain hsp82, active compounds read low 1 | S. cerevisiae deletion strains, locus YPL241C, strain CIN2, active compounds read low 1.01 | S. cerevisiae deletion strains, locus YPL256C, strain CLN2, active compounds read low 0.985 | S. cerevisiae deletion strains, locus YPR119W, strain clb2, active compounds read low 1.01 | S. cerevisiae deletion strains, locus YPR141C, strain kar3, active compounds read low 1.02 | S. cerevisiae deletion strains, locus YPR163C, strain tif3, active compounds read low 1.02 | S. cerevisiae deletion strains, locus YPR167C, strain met16, active compounds read low 1.02 | S. cerevisiae deletion strains, strain wtn01, active compounds read low 1.03 | S. cerevisiae strains, strain wild type, active compounds read low 1.01

From PubChem BioAssay AID1159580 (chemical genetic matrix, 2015)
